The record followed here is PubChem BioAssay AID1456 (Vanderbilt High Throughput Screening Facility, 2008).

Hit rate of the full screen: of about 190,000 compounds, about 4,100 (2.2%) were called active. Many of the other results were omitted from the sample, so actives are more common in it than they were. A number with no mark means an inactive call.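 Rule for the calls: active = thallium flux slope and its plate-corrected score both differing from the plate sample mean at a set confidence after two filtering rounds, in either direction; inactive = the rest.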

In this assay the target is Solute carrier family 12 member 5 (Homo sapiens) (UniProt Q9H2X9). The assay can be described thus: KCC2 cotransporter modulators, thallium flux, primary screen, cell-based, HEK293 KCC2, FluoZin-2 fluorescence, MLSMR (AID 1456).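 Note: slope of fluorescence scaled to starting intensity during 10 to 20 s after thallium.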 Conditions: KCC2 cells, thallium flux FluoZin-2 fluorescence; at 10 µM.
Solute carrier family 12 member 5 (Homo sapiens), sequence (Q9H2X9 whole entry, looked up): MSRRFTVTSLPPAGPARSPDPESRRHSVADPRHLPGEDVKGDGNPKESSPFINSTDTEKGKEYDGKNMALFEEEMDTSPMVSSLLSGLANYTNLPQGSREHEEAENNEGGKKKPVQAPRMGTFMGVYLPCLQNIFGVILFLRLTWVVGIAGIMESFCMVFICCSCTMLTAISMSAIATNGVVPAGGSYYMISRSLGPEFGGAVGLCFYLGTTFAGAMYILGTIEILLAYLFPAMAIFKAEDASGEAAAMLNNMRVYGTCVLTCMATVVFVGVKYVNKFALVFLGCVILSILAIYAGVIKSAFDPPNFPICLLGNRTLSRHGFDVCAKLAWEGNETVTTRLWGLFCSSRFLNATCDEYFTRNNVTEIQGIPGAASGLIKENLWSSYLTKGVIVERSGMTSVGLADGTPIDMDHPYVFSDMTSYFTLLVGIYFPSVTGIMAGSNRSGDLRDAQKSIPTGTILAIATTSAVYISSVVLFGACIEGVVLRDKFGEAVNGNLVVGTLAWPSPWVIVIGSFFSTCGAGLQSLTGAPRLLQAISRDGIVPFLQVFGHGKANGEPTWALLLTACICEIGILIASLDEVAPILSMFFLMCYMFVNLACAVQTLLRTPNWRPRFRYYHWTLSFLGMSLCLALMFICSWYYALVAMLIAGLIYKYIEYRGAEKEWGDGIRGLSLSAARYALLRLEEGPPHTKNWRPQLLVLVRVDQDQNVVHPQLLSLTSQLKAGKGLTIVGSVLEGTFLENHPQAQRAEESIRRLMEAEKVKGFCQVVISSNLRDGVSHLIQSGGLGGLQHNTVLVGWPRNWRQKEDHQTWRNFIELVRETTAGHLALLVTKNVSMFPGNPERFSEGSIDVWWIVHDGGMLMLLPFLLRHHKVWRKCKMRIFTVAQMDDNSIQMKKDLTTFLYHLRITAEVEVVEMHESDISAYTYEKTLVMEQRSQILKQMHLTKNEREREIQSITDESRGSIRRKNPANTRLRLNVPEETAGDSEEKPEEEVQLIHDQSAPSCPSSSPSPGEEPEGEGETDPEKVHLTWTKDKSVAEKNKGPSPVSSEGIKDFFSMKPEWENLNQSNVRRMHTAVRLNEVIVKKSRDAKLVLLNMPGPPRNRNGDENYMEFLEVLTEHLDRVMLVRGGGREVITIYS
For `O=C(/C=C/Nc1ccc(S(=O)(=O)Nc2cnc3ccccc3n2)cc1)c1cccnc1`, the B-score of Tl+ flux slope (higher = more flux/activation; lower = inhibition) was -0.253.
In the case of `COc1cccc(-n2c(=S)[nH]c3c(oc4ccccc43)c2=O)c1` it was -2.03; in that of `N#Cc1nc(Cc2cccc3ccccc23)oc1NCc1ccc2c(c1)OCO2`, -5.13 (active); in that of `Nn1c(SCc2ccccc2)nnc1C1CCCCC1`, 0.0386.
Next, `CCC(C)Cn1c(O)cc2nn(-c3nc4ccccc4s3)c(=O)c-2c1C` (configuration not stated): 5.85 (active); `O=C(CCn1nnc2ccccc2c1=O)N[C@@H](Cc1c[nH]c2ccccc12)C(=O)O`: 0.807; `O=C(Nc1nc2ccc([N+](=O)[O-])cc2s1)c1ccncc1`: 0.253.
Consider `Cc1ccc2c(c1)c1ncn(Cc3ccc(F)cc3)c(=O)c1n2C`, for which the B-score of Tl+ flux slope (higher = more flux/activation; lower = inhibition) is -2.08.
Next, `COc1ccc2[nH]c(C(=O)Nc3ccccc3Cl)cc2c1`: 0.0923.
Regarding `CCC(C)NC(=O)CN(C1CCCCC1)S(C)(=O)=O` (configuration not stated), the B-score of Tl+ flux slope (higher = more flux/activation; lower = inhibition) is 0.0328.
In the case of `NS(=O)(=O)c1ccc(NS(=O)(=O)/C=C/c2ccccc2)cc1` it was 0.851.
In the case of `CC(C)c1ccc(NC(=S)NNc2ccc(Cl)c(C(=O)O)c2)cc1` it was 0.393.
In the case of `Cc1[nH]n(-c2ccc(Cl)cc2)c(=O)c1/C=N/n1c(C)nc2ccccc2c1=O` it was 1.71; in that of `O=c1c2c3c(sc2n(CCN2CCCC2)c(=O)n1Cc1ccccc1)CCCCC3`, -0.146; in that of `Cc1cc(C)nc(SC(C)C(=O)N/N=C/c2cccs2)n1` (configuration not stated), 5.07 (active).
Regarding `COc1ccc(N(Cc2ccccc2)S(=O)(=O)c2cccc(C(=O)O)c2)cc1`, the B-score of Tl+ flux slope (higher = more flux/activation; lower = inhibition) was -1.07.
Next, `CCc1c(SCCC(=O)O)nc2ccccc2c1C`: 3.44 (active); `O=C(CN1CCN(C/C=C/c2ccccc2)CC1)Nc1ccc(F)cc1F`: 0.952.
In the case of `Cc1onc(-c2ccc(Cl)cc2)c1-c1ccnn1S(=O)(=O)c1ccc(Cl)cc1` it was 0.0713; in that of `C[C@@H](C(=O)N1CCNCC1)n1cc(CCC(=O)O)nn1`, 1.43; in that of `CC(=O)NNC(=O)c1csc(Cc2c(Cl)sc3ccc(Cl)cc23)n1`, 13.6 (active).
In the case of `CC1CN(c2nc(Nc3ccccc3)nc(N)c2[N+](=O)[O-])CC(C)O1` (configuration not stated) it was -0.457; in that of `CC(=O)Nc1cccc(NC(=O)c2c(-c3ccccc3)noc2C)c1`, -0.00829; in that of `N#Cc1ccc(C(=O)Nc2nc(-c3cccs3)c(C(=O)C(F)(F)F)s2)cc1`, -2.57 (active).
As to `O=C(Cn1cnc2ccccc2c1=O)Nc1cccc(S(=O)(=O)N2CCCCC2)c1`, the B-score of Tl+ flux slope (higher = more flux/activation; lower = inhibition) is 0.0725.
In the case of `CCN(CC(=O)Nc1ccc(S(=O)(=O)N2CCCC2)cc1)CC(=O)Nc1cccc(OC)c1` it was -0.0112.
`CC(C)(C)c1ccc(CCC2OCC(CN3CCOCC3)O2)cc1` (configuration not stated): the B-score of Tl+ flux slope (higher = more flux/activation; lower = inhibition) is 0.742.
Consider `COc1ccc(-c2nc(CS(=O)CC(=O)NCc3ccccn3)c(C)o2)cc1` (configuration not stated), for which the B-score of Tl+ flux slope (higher = more flux/activation; lower = inhibition) was 1.46.
In the case of `Cc1ccc2nc(SCc3nnc(-c4ccccc4[N+](=O)[O-])o3)c(C#N)cc2c1` it was 0.799; in that of `O=C(CNCc1ccco1)Nc1cc(S(=O)(=O)N2CCOCC2)ccc1N1CCCC1`, -0.873; in that of `COC(=O)c1sc(NC(=O)c2ccc(OC)cc2OC)nc1C`, -0.264.
Next, `O=C(CCc1ccccc1)Nc1ncc([N+](=O)[O-])s1`: -3; `O=C(CN(c1cccc(Cl)c1)S(=O)(=O)c1ccccc1)NN=C1CCCC1`: 3.73 (active).
Next, `Cc1ccc(Cn2c(SCC(=O)N/N=C/c3ccccc3OCC(=O)O)nc3ccccc32)cc1`: 1.95.
Regarding `N#CCCCn1c(O)c(N=NC(=O)C(O)c2ccccc2)c2ccccc21` (configuration not stated), the B-score of Tl+ flux slope (higher = more flux/activation; lower = inhibition) was -0.218.
In the case of `Cc1cc(-c2csc(N)n2)c(C)n1Cc1ccccc1`, the B-score of Tl+ flux slope (higher = more flux/activation; lower = inhibition) is 1.01.
Next, `O=C(NC(=S)N1CCc2ccccc21)c1ccco1`: 23.3 (active).
Turning to `O=C(Cc1ccccc1)Nc1c(Cl)ccc2nsnc12`, the B-score of Tl+ flux slope (higher = more flux/activation; lower = inhibition) was 0.0149.
In the case of `Cc1cc2cc(CN(Cc3cccs3)Cc3nnnn3CC3CCCO3)c(=O)[nH]c2cc1C` (configuration not stated) it was -1.28; in that of `CN(C)c1ccc(C=C2C(=O)OC3(CCCC3)OC2=O)cc1`, -0.977; in that of `Cc1ccc(NC(=S)NC(=O)c2ccc(-c3ccccc3)cc2)cc1`, 1.16.
In the case of `CCN1CCN(c2nc(Nc3cccc(F)c3)nc(N)c2[N+](=O)[O-])CC1` it was -0.953.
Next, `Cc1ccc(/C=N/NC(=S)Nc2cccc(S(=O)(=O)N(C)C)c2)o1`: 11.8 (active).
As for `Cc1c(C)c(C)c2[nH]c(=S)[nH]c2c1C`, the B-score of Tl+ flux slope (higher = more flux/activation; lower = inhibition) is 0.63.
In the case of `O=C(CN1CCN(c2ccc(Cl)cc2)CC1)NCc1cccs1` it was -1.03; in that of `CCn1c(SCC(=O)c2ccc3ccccc3c2)nnc1-c1cccs1`, -5.11 (active); in that of `O=C(CSc1nnnn1-c1ccc(O)cc1)c1ccc(F)cc1`, -0.119.
